Experimental data as given in ChEMBL document CHEMBL1157539, “Thousands of chemical starting points for antimalarial lead identification” (Nature, 2010).

test system: HepG2; experiment: GSK_TCMDC: Percent inhibition of human HepG2 cell line. Test compounds present at 10uM.; type: functional

Which Inhibition does the source give for `CCCN(CCC)S(=O)(=O)c1ccc(C(=O)N2CCC(C(=O)OCC)CC2)cc1` here?
The Inhibition was 26%.

With `COc1ccccc1C1CCN(CCCCNC(=O)c2ccc(/C=C/c3cc(Cl)cc(Cl)c3)cc2)CC1` as the compound, how does the Inhibition read?
The Inhibition was 36%.

`Cc1cc(=NN=Cc2cccc(Cl)c2)c2cc(F)ccc2[nH]1` was tested. Which Inhibition did it give?
The Inhibition was 1%.

For `CC(Cc1ccc(NC(=O)c2ccc(CC(C)NCc3ccc(Cl)c(Cl)c3)cc2)cc1)NCCc1cccc(Cl)c1` (centres undefined), which Inhibition is on record?
Its Inhibition is 26%.

With `N=C1NC(=O)C(=Cc2cn(-c3ccccc3)nc2-c2cccc(S(=O)(=O)N3CCCC3)c2)S1` as the compound, how does the Inhibition read?
The Inhibition was 0%.

With `Cc1cc(C(F)(F)F)n2nc(C(=O)N(C)Cc3cncn3Cc3ccc(F)cc3)cc2n1` as the compound, how does the Inhibition read?
Its Inhibition is 0%.

How did the Inhibition turn out when `NC1=NC(c2ccccc2)(c2ccccc2)C(=O)N1CC1CCC1.O=CO` was run?
Its Inhibition is 17%.

With `Br.CN1C(=O)C(=O)N(CCCCCONC(=N)N)C1=S` as the compound, how does the Inhibition read?
Its Inhibition is 21%.

How did the Inhibition turn out when `Cc1noc(-c2ccc(N3CCC(C(=O)N4CCN(C(C)C)CC4)CC3)cc2)n1.Cl` was run?
Its Inhibition is 0%.

Which Inhibition does the source give for `FC(F)(F)c1cc(C(F)(F)F)c2cc(CNCCCNc3nc4ccccc4[nH]3)[nH]c2c1` here?
The Inhibition was 99%.

With `COc1ccc2nc(Nc3nc4cnccc4[nH]3)sc2c1` as the compound, how does the Inhibition read?
Its Inhibition is 8%.

Which Inhibition does the source give for `CCN(CCCN1CCCCC1)c1cc(C)nc(Nc2cccc(C(F)(F)F)c2)n1.O=C(O)C(F)(F)F` here?
The Inhibition was 25%.

How did the Inhibition turn out when `Cn1nccc1C(=O)NCCNCc1ccc(-c2cccc(-c3nc4ccccc4[nH]3)c2)cc1.O=C(O)C(F)(F)F` was run?
Its Inhibition is 35%.

For `COc1ccc(NC(=O)Nc2ccc(C)c(-c3ccc(C(=O)Nc4ccncc4)cc3)c2)cc1`, which Inhibition is on record?
The Inhibition was 39%.
